Laboratory results reported in PubChem BioAssay (Tox21).
Records with an inconclusive call do not appear. Where a call stands in place of a potency, no number is given. The source made the active and inactive calls. Calls come from the whole dose curve; as a rule, active = well fitted cell-killing curve with a large enough effect in the repeat runs; inconclusive = weak or mixed curves, or effect the other way; inactive = flat fitted curve, though single readings scatter.
Potency is the fitted concentration of half-maximal effect.

Experiment: qHTS RealTime-Glo MT Cell Viability Assay in HEK293 cells - 16 hour (AID 1224872); note: nearly all actives have a fitted effect of over 50% in size
Details: RealTime-Glo luminescence; series mostly up to 76.8 µM
Source text: National Center for Advancing Translational Sciences [NCATS]
NIH Chemical Genomics Center [NCGC]
U.S. Environmental Protection Agency [EPA]
National Institutes of Environmental Health Sciences [NIEHS]
National Toxicology Program [NTP]
U.S. Food and Drug Administration [FDA]
Measure of cell viability is critical in the cell-base assay. Analysis of cell viability is necessary for the characterization of cell responses to cytotoxic drugs and environmental stress. A RealTime-Glo MT Cell Viability Assay to monitor cell viability in real time of continues cell culture during 40 hours of compound treatment was used to screen Tox21 10K library compounds in Hek293 cells. The RealTime-Glo MT Cell Viability Assay is a nonlytic, homogeneous, bioluminescent method to measure cell viability in real time using a simple, plate-based method. The assay involves adding NanoLuc luciferase and a cell-permeant prosubstrate to cells in culture. Viable cells reduce the proprietary prosubstrate to generate a substrate for NanoLuc luciferase. This substrate diffuses from cells into the surrounding culture medium, where it is rapidly used by the NanoLuc Enzyme to produce a luminescent signal. The signal correlates with the number of viable cells, making the assay well suited for cytotoxicity studies.
Tox21 Assay Protocol Summary:
The mixture of Hek293 cell suspension and reagents were dispensed at 600cells/6 ul/well in 1536-well tissue culture treated black solid bottom plates using a Multidrop dispenser. After the assay plates were incubated at a 37 C/5% CO2 incubator for 5 hours, 23 nL of compounds dissolved in DMSO, positive and negative controls was transferred to the assay plate by a pintool work station. The plates were incubated at 37 C for 40 hours. The luminescence intensity were measured at 0h, 8h, 16h, 24h, 32h and 40h time points using ViewLux plate reader during compound treatment.
For `CC(S)C(=O)NCC(=O)O` (stereo not given), the Potency was “inactive”.
With `CCCOC(=O)C(C)O` (stereo not given) the Potency was “inactive”.
For `O=C(OCC(O)CO)c1ccccc1Nc1ccnc2c(C(F)(F)F)cccc12` (stereo not given), the Potency was 5.35 µM (active).
For `COc1cc(N)ccc1C`, the Potency was “inactive”.
In the case of `NCCS`, the Potency is reported as “inactive”.
In the case of `OCCC(F)(F)C(F)(F)C(F)(F)C(F)(F)C(F)(F)C(F)(F)C(F)(F)C(F)(F)F`, the Potency is reported as “inactive”.
In the case of `O=C(NCCN1CCOCC1)c1ccc(Cl)cc1`, the Potency is reported as “inactive”.
In the case of `NNc1nnc(NN)c2ccccc12`, the Potency is reported as “inactive”.
With `CC(C)(C)OC(=O)c1ccc(O)cc1` the Potency was “inactive”.
With `O=C1O[C@@H]2[C@@H](O)[C@H](O)O[C@@H]2[C@H]1O` the Potency was “inactive”.
For `CCOC(=O)[C@H](CCc1ccccc1)N[C@@H](C)C(=O)N1C(=O)N(C)C[C@H]1C(=O)O`, the Potency was “inactive”.
For `Cc1cc(Cl)c(C)cc1Cl`, the Potency was “inactive”.
In the case of `CC(C)C(=O)OCCc1ccccc1`, the Potency is reported as “inactive”.
For `C[Si](C)(C)C`, the Potency was “inactive”.
With `CC(=O)NCCCCCC(=O)O` the Potency was “inactive”.
For `CCOc1cc(NC(C)=O)ccc1C(=O)OC`, the Potency was “inactive”.
For `COc1ccc(OC)c(Cl)c1`, the Potency was “inactive”.
For `NS(=O)(=O)c1cc2c(cc1Cl)CN(C1CCCCC1)C2=O`, the Potency was 10.7 µM (active).
In the case of `CN(C)c1ccc(C=O)cc1`, the Potency is reported as “inactive”.
For `CCOC(=O)/C=C/c1ccccc1`, the Potency was “inactive”.
With `Cc1cccc2nccnc12` the Potency was “inactive”.
In the case of `CN=C(NC#N)Nc1ccc(C2=NNC(=O)CC2C)cc1` (stereo not given), the Potency is reported as “inactive”.
For `CC(C)=O`, the Potency was “inactive”.
With `CCCCOCCOC(=O)COc1nc(Cl)c(Cl)cc1Cl` the Potency was “inactive”.
For `COc1cc2c(cc1OC)[C@@H]1CC(=O)[C@@H](CC(C)C)CN1CC2`, the Potency was “inactive”.
For `Brc1ccc(-c2ccccc2)cc1`, the Potency was “inactive”.
With `C[C@@H]1O[C@@H](O[C@@H]2[C@@H](O)[C@H](OCCc3ccc(O)c(O)c3)O[C@H](CO[C@@H]3O[C@H](CO)[C@@H](O)[C@H](O)[C@H]3O)[C@H]2OC(=O)/C=C/c2ccc(O)c(O)c2)[C@H](O)[C@H](O)[C@H]1O` the Potency was “inactive”.
In the case of `Cc1ccccc1N=O`, the Potency is reported as “inactive”.
With `O=S(=O)(O)c1cc(O)c2ccc(Nc3ccccc3)cc2c1` the Potency was “inactive”.
In the case of `COc1ccc(C2CNC(=O)C2)cc1OC1CCCC1` (stereo not given), the Potency is reported as “inactive”.
For `CC(C)N(c1ccccc1)C(C)C`, the Potency was “inactive”.
With `O=C(OCC(COC(=O)c1cccnc1)(COC(=O)c1cccnc1)COC(=O)c1cccnc1)c1cccnc1` the Potency was “inactive”.
With `C=C(C)C(=O)OCCN(CC)CC` the Potency was “inactive”.
For `O=C(OCC1(COC(=O)c2cccnc2)CCCC(COC(=O)c2cccnc2)(COC(=O)c2cccnc2)C1O)c1cccnc1`, the Potency was “inactive”.
With `NS(=O)(=O)c1ccc(NC(=O)CCC(=O)O)cc1` the Potency was “inactive”.
For `C=C(C)C(=O)OCc1ccccc1`, the Potency was “inactive”.
For `CCOCCOC(=O)/C=C/c1ccc(OC)cc1`, the Potency was “inactive”.
For `CCCC(=O)C(C)=O`, the Potency was “inactive”.
For `C[C@H](N)[C@H](O)c1cccc(O)c1`, the Potency was “inactive”.
With `COc1ccc2c(c1)C(=O)N(CCc1ccc(S(=O)(=O)NC(=O)NC3CCCCC3)cc1)C(=O)C2(C)C` the Potency was “inactive”.
